Source: ChEMBL document CHEMBL1157539, “Thousands of chemical starting points for antimalarial lead identification” (Nature, 2010)

How the values were obtained:
Format in all cases: functional
Plasmodium falciparum [1] = assay: GSK_TCMDC: Inhibition of Plasmodium falciparum 3D7 in whole red blood cells, using parasite LDH activity as an index of growth. Test compounds present at 2uM
Plasmodium falciparum [2] = assay: GSK_TCMDC: Inhibition of Plasmodium falciparum Dd2 in whole red blood cells, using parasite LDH activity as an index of growth. Test compounds present at 2uM
HepG2 = assay: GSK_TCMDC: Percent inhibition of human HepG2 cell line. Test compounds present at 10uM.

With COc1cccc(C=CC(=O)NC2CCC(CN3CCC(c4c[nH]c5ccccc45)CC3)CC2)c1OC (centres undefined) as the molecule, how does the Inhibition (Plasmodium falciparum [1]) read?
Its Inhibition is 100%.

And the Inhibition (Plasmodium falciparum [2])?
The Inhibition was 40%.

What about the Inhibition (HepG2) of the same molecule?
Its Inhibition is 37%.

What does the source list for CN1CC=C(c2csc3ccc(NC(=O)Nc4ccc(-c5ccncc5)c(Cl)c4)cc23)CC1?
Inhibition (Plasmodium falciparum [1]): 100%; Inhibition (Plasmodium falciparum [2]): 100%; Inhibition (HepG2): 10%

Which results are given for Cc1[nH]c2ccc([N+](=O)[O-])cc2c1C1=CCN(C)CC1?
Inhibition (Plasmodium falciparum [1]): 86%; Inhibition (Plasmodium falciparum [2]): 68%; Inhibition (HepG2): 6%
